Measurements reported in PubChem BioAssay (EPA / NIEHS).
Inconclusive results are not listed. Active and inactive are the calls of the source. The calls were made as follows: active = hit-call score of the fitted dose curve at least 0.9, where 1 is the maximum; inconclusive = response in the unintended direction; inactive = score below 0.9.

The molecules below were run against rat Acetylcholinesterase (AChE), Ache (gene 83817) (UniProt P37136) (assay: NVS_ENZ_rAChE: NovaScreen (NVS) Enzymatic Assay for rat Acetylcholinesterase (AChE) (AID 2283233)).
Sequence of rat Acetylcholinesterase (AChE), Ache (gene 83817) (P37136 whole entry, looked up): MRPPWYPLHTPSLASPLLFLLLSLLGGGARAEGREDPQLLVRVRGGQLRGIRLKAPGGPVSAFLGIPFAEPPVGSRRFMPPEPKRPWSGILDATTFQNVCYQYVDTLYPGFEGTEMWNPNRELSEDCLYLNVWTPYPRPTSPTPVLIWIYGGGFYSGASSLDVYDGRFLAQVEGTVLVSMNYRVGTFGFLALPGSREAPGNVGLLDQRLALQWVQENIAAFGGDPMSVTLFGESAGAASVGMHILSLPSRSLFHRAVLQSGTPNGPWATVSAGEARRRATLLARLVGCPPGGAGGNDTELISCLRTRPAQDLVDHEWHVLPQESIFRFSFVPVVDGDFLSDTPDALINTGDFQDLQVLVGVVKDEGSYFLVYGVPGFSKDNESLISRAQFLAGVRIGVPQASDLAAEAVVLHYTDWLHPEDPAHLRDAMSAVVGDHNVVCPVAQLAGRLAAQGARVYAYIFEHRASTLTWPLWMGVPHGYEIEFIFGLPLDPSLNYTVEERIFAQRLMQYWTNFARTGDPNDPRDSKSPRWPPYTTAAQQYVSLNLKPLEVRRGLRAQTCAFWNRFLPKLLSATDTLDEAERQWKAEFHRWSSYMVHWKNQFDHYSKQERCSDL
How it was run: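 Rat brain membrane acetylcholinesterase activity measured colorimetrically 0.33 h after compound addition, loss of signal relative to DMSO. Primary screen in duplicate at 25 uM; actives re-run as concentration-response with 50 uM top concentration.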

| Structure (SMILES) | outcome | AC50 |
| --- | --- | --- |
| Nc1c(Cl)c(Cl)nc(C(=O)O)c1Cl | inactive |  |
| CNC(=O)Oc1cccc2ccccc12 |  | 6.15 µM (active) |
| CCOP(=O)(OCC)Oc1nc(Cl)c(Cl)cc1Cl |  | 0.488 µM (active) |
| CC(C)N1C(=O)N(c2ccccc2)CSC1=NC(C)(C)C | inactive |  |
| CCNC(=O)NC(=O)C(C#N)=NOC | inactive |  |
| N#CN=C1SCCN1Cc1ccc(Cl)nc1 |  | 16.6 µM (active) |
| O=c1n(Cl)c(=O)n(Cl)c(=O)n1Cl | inactive |  |
| COP(=S)(OC)SCn1nnc2ccccc2c1=O | inactive |  |

These molecules were tested against rat Catechol-O-Methyl Transferase (COMT), Comt (gene 24267) (UniProt P22734) (assay: NVS_ENZ_rCOMT: NovaScreen (NVS) Enzymatic Assay for rat Catechol-O-Methyl Transferase (COMT) (AID 2283235)).
Sequence of rat Catechol-O-Methyl Transferase (COMT), Comt (gene 24267) (P22734 whole entry, looked up): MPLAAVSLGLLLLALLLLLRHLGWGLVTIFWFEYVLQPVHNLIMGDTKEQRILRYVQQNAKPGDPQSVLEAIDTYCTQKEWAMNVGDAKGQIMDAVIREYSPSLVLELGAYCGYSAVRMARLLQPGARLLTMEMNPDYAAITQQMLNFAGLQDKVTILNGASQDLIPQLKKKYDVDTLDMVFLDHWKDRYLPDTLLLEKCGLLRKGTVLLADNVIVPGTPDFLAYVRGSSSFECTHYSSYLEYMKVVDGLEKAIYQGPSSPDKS
How it was run: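 Cell-free enzyme activity with protein extracted from rat dorsal striatum, measured by HPLC with absorbance detection. Compounds screened at 25 uM in duplicate; actives then run in concentration-response up to 50 uM, loss of signal versus DMSO.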

| Structure (SMILES) | outcome | AC50 |
| --- | --- | --- |
| O=C1C2CC=CCC2C(=O)N1SC(Cl)(Cl)Cl (configuration not stated) | inactive |  |
| O=P(O)(O)CCCl | inactive |  |
| CCOP(=O)(OCC)Oc1nc(Cl)c(Cl)cc1Cl | inactive |  |
| Cc1nc(N(C)C)nc(OC(=O)N(C)C)c1C |  | 0.991 µM (active) |

Each molecule was assayed against rat Constitutive Nitric Oxide Synthase (CNOS), Nos1 (gene 24598) (UniProt P29476) (assay: NVS_ENZ_rCNOS: NovaScreen (NVS) Enzymatic Assay for rat Constitutive Nitric Oxide Synthase (CNOS) (AID 2283236)).
Sequence of rat Constitutive Nitric Oxide Synthase (CNOS), Nos1 (gene 24598) (P29476 whole entry, looked up): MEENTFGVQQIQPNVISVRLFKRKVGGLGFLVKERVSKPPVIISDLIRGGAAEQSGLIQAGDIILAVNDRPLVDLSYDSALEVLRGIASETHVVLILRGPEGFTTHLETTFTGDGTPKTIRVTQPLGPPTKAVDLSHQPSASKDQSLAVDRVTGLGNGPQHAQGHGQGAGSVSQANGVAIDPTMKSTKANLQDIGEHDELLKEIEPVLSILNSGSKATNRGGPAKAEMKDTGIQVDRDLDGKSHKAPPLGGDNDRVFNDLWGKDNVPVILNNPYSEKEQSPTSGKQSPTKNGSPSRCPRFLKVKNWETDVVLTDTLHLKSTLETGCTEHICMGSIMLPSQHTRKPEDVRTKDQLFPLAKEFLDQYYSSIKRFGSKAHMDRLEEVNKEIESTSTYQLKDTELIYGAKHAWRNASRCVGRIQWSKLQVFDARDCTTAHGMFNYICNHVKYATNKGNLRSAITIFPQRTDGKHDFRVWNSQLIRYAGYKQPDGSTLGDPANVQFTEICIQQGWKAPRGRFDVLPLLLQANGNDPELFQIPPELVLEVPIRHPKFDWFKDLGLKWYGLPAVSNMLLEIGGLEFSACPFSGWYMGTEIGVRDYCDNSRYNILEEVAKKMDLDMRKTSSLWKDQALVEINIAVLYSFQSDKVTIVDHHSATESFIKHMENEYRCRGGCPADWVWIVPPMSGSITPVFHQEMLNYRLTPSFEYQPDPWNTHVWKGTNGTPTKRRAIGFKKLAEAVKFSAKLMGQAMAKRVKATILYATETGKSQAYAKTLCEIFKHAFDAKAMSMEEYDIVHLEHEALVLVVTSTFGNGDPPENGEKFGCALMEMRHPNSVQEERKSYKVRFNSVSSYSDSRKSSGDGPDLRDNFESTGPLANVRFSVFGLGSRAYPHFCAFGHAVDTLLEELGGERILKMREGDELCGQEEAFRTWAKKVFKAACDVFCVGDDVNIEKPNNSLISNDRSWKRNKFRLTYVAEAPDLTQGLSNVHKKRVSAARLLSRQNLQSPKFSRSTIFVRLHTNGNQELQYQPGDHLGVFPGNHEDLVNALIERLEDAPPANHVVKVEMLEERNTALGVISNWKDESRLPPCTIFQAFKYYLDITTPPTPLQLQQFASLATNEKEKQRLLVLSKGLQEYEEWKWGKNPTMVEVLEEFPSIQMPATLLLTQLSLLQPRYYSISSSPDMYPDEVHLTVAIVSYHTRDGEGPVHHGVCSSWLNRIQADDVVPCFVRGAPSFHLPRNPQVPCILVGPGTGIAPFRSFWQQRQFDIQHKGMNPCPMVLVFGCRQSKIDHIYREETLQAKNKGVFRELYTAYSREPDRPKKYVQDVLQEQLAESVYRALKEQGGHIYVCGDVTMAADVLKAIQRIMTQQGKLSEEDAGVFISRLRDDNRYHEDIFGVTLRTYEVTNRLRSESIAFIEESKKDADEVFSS
How it was run: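 Enzyme activity in rat brain membrane preparation, read 1 h after dosing by filter-based radiometric scintillation counting. Primary screen in duplicate at 25 uM; actives (e.g., ≥30% inhibition) then run in concentration-response up to 50 uM.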

| Structure (SMILES) | outcome | AC50 |
| --- | --- | --- |
| COC(=O)c1c(C(F)F)nc(C(F)(F)F)c(C2=NCCS2)c1CC(C)C | inactive |  |
| CS(=O)(=O)c1ccc(C(=O)C2C(=O)CCCC2=O)c([N+](=O)[O-])c1 | inactive |  |
| COc1ccc(-c2ccccc2)cc1NNC(=O)OC(C)C | inactive |  |
| CN=C=S | inactive |  |
| CCNC(=O)NC(=O)C(C#N)=NOC |  | 9.03 µM (active) |
| COP(=S)(OC)SCn1nnc2ccccc2c1=O | inactive |  |
| CCN(CC)c1nc(C)cc(OP(=S)(OC)OC)n1 | inactive |  |
| CC(C)NC(=O)N1CC(=O)N(c2cc(Cl)cc(Cl)c2)C1=O |  | 25 µM (active) |

These molecules were tested on rat Monoamine Oxidase, MAO-A, Peripheral (MAOAP), gene 29253 (assay: NVS_ENZ_rMAOAP: NovaScreen (NVS) Enzymatic Assay for rat Monoamine Oxidase, MAO-A, Peripheral (MAOAP) (AID 2283237)).
How it was run: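 Rat liver mitochondrial membranes served as the MAO-A source, with enzyme activity measured by radiometric scintillation counting 1.17 hours after dosing. Loss of signal was fitted against DMSO; primary screen used 25 uM in duplicate, follow-up used concentration series.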

| Structure (SMILES) | outcome | AC50 |
| --- | --- | --- |
| COC(=O)c1c(C(F)F)nc(C(F)(F)F)c(C2=NCCS2)c1CC(C)C | inactive |  |
| COc1ccc(-c2ccccc2)cc1NNC(=O)OC(C)C |  | 0.31 µM (active) |
| CC(C)N1C(=O)N(c2ccccc2)CSC1=NC(C)(C)C | inactive |  |
| COc1cc(OC)nc(NC(=O)NS(=O)(=O)c2ncccc2OCC(F)(F)F)n1 | inactive |  |
| COP(=S)(OC)SCn1nnc2ccccc2c1=O | inactive |  |
| Cc1nc(N(C)C)nc(OC(=O)N(C)C)c1C |  | 10.4 µM (active) |
| CCCCC(C#N)(Cn1cncn1)c1ccc(Cl)cc1 (configuration not stated) | inactive |  |

The molecules below were run against rat Monoamine Oxidase, MAO-B, Central (MAOBC), Maob (gene 25750) (UniProt P19643) (assay: NVS_ENZ_rMAOBC: NovaScreen (NVS) Enzymatic Assay for rat Monoamine Oxidase, MAO-B, Central (MAOBC) (AID 2283238)).
Sequence of rat Monoamine Oxidase, MAO-B, Central (MAOBC), Maob (gene 25750) (P19643 whole entry, looked up): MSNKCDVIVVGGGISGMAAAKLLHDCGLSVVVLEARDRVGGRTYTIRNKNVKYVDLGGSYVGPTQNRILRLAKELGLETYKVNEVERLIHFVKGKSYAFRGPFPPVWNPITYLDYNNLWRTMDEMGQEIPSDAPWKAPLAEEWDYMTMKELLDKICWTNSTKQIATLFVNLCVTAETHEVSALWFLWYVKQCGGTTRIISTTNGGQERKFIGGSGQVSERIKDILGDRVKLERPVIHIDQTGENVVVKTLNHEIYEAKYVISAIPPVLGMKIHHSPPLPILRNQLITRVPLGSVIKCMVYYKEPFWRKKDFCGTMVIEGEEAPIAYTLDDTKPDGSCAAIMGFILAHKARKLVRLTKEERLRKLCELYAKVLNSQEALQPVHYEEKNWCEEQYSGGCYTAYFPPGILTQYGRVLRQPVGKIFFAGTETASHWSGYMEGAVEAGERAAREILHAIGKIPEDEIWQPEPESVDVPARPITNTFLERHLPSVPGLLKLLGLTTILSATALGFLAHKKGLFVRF
How it was run: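 Compounds were first tested in duplicate at 25 uM against MAO-B from rat brain tissue; those passing the inhibition threshold were retested in concentration series up to 50 uM. Radiodetection by scintillation counting at 1.17 h, analysed against DMSO baseline.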

| Structure (SMILES) | AC50 | outcome |
| --- | --- | --- |
| N#Cc1c(Cl)cccc1Cl | 25 µM (active) |  |
| CNC(=O)Oc1cccc2ccccc12 | 6.28 µM (active) |  |
| COc1ccc(-c2ccccc2)cc1NNC(=O)OC(C)C | 0.0452 µM (active) |  |
| CC1(C)CCC(=Cc2ccc(Cl)cc2)C1(O)Cn1cncn1 (configuration not stated) |  | inactive |
| N#Cc1c[nH]cc1-c1cccc2c1OC(F)(F)O2 |  | inactive |
| Cc1ccc(N=CN(C)C=Nc2ccc(C)cc2C)c(C)c1 |  | inactive |

The molecules below were run against bovine Dopamine Receptor (DR), Non-selective Binding, DRD1 (gene 281125) (UniProt Q95136) (assay: NVS_GPCR_bDR_NonSelective: NovaScreen (NVS) G Protein-Coupled Receptor Assay for bovine Dopamine Receptor (DR), Non-selective Binding (AID 2283241)).
Sequence of bovine Dopamine Receptor (DR), Non-selective Binding, DRD1 (gene 281125) (Q95136 whole entry, looked up): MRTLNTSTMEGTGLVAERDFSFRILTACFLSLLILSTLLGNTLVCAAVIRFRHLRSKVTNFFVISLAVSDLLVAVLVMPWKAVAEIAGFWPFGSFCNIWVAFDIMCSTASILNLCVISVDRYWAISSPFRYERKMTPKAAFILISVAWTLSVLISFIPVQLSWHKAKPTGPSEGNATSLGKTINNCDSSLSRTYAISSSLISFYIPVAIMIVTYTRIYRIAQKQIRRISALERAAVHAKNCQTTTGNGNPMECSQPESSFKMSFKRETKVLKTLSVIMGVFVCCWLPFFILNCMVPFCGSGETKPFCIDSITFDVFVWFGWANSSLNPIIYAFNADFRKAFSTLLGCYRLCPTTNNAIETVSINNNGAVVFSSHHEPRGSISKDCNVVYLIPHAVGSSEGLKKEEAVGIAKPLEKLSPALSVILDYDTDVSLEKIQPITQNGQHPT
How it was run: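 Bovine striatal membranes; radioligand displacement read by filtration and scintillation counting 1 h after dosing, loss of signal vs DMSO. Screened in duplicate at 25 uM, then concentration-response for hits.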

| Structure (SMILES) | outcome |
| --- | --- |
| CC(C)=CC1C(C(=O)OCc2coc(Cc3ccccc3)c2)C1(C)C (configuration not stated) | inactive |
| CCCN(CC)CC1COC2(CCC(C(C)(C)C)CC2)O1 (configuration not stated) | inactive |
| CC(C)NC(=O)N1CC(=O)N(c2cc(Cl)cc(Cl)c2)C1=O | inactive |

Each molecule was assayed against rat Monoamine Oxidase, MAO-B, Peripheral (MAOBP), Maob (gene 25750) (UniProt P19643) (assay: NVS_ENZ_rMAOBP: NovaScreen (NVS) Enzymatic Assay for rat Monoamine Oxidase, MAO-B, Peripheral (MAOBP) (AID 2283242)).
Sequence of rat Monoamine Oxidase, MAO-B, Peripheral (MAOBP), Maob (gene 25750) (P19643 whole entry, looked up): as the sequence (P19643 whole entry, looked up) above

| Structure (SMILES) | AC50 | outcome |
| --- | --- | --- |
| CNC(=O)Oc1cccc2ccccc12 | 25 µM (active) |  |
| COc1ccc(-c2ccccc2)cc1NNC(=O)OC(C)C | 0.139 µM (active) |  |
| CC(C)N1C(=O)N(c2ccccc2)CSC1=NC(C)(C)C |  | inactive |
| CN=C=S |  | inactive |
| COP(=S)(OC)SCn1nnc2ccccc2c1=O |  | inactive |
| CCCN(CC)CC1COC2(CCC(C(C)(C)C)CC2)O1 (configuration not stated) |  | inactive |
| O=C(Nc1ccccc1-c1ccc(Cl)cc1)c1cccnc1Cl |  | inactive |

Each molecule was assayed on rat Monoamine Oxidase, MAO-A, Central (MAOAC), gene 29253 (assay: NVS_ENZ_rMAOAC: NovaScreen (NVS) Enzymatic Assay for rat Monoamine Oxidase, MAO-A, Central (MAOAC) (AID 2283243);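 also: potency refers to inhibition seen as signal drop below DMSO baseline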).
Method: NVS_ENZ_rMAOAC is a biochemical, single-readout assay that uses extracted gene-proteins from Rat brain in a tissue-based cell-free assay. Measurements were taken 1.5 hours after chemical dosing in a 96-well plate.NVS_ENZ_rMAOAC is one of one assay component(s) measured or calculated from the NVS_ENZ_rMAOAC assay. It is designed to make measurements of enzyme activity, a form of enzyme reporter, as detected with scintillation counting signals by Lysate-based radiodetection technology.Data from the assay component NVS_ENZ_rMAOAC was analyzed into 1 assay endpoint. This assay endpoint, NVS_ENZ_rMAOAC, was analyzed in the positive analysis fitting direction relative to DMSO as the negative control and baseline of activity. Using a type of enzyme reporter, loss-of-signal activity can be used to understand changes in the enzymatic activity as they relate to the gene Maoa. Furthermore, this assay endpoint can be referred to as a primary readout, because this assay has produced multiple assay endpoints where this one serves a enzymatic activity function. To generalize the intended target to other relatable targets, this assay endpoint is annotated to the oxidoreductase intended target family, where the subfamily is monoamine oxidase.
Binding assays used specific radioligands (tritiated, iodinated) with non-radioactive competitive displacement ligands in agonist or antagonist protocols (as indicated) and various reference compounds and inhibitors to titrate specific binding to receptors and transporters. Most enzyme assays (CYPs, kinases, phosphatases, proteases, HDACs) used recombinant protein and specific substrates (fluorescence mostly, some colorimetric and radioactive) and inhibitors, followed by a biochemical separation of substrate and product. All assays for the biochemical HTS were initially run in duplicate at a single concentration (10 uM for CYP450 assays and 25 uM for all others). […] Each assay was run with positive and negative controls, and concurrent controls on every plate. The follow-up (secondary) screen tested active chemical-pairs in concentration series, as well as a few additional assays not tested in the primary screen, some selected negative inactives, and several cases re-run in the concentration series for confirmatory purposes.

| Structure (SMILES) | outcome | AC50 |
| --- | --- | --- |
| N#Cc1c(Cl)cccc1Cl | inactive |  |
| CNC(=O)Oc1cccc2ccccc12 |  | 13.8 µM (active) |
| COP(=S)(OC)Oc1ccc([N+](=O)[O-])c(C)c1 | inactive |  |
| Cc1cc(C)nc(Nc2ccccc2)n1 | inactive |  |
| COc1ccc(-c2ccccc2)cc1NNC(=O)OC(C)C |  | 0.599 µM (active) |
| Nc1c(Cl)c(F)nc(OCC(=O)O)c1Cl |  | 46.8 µM (active) |
| N#Cc1c[nH]cc1-c1cccc2c1OC(F)(F)O2 | inactive |  |
| Cc1ccc(N=CN(C)C=Nc2ccc(C)cc2C)c(C)c1 |  | 1.66 µM (active) |
| Cc1nc(N(C)C)nc(OC(=O)N(C)C)c1C |  | 12.8 µM (active) |
